CYP2C9 inh = inhibitors of human CYP2C9; actives 20% (n = 96,000); P11712; AID 777; inhibition, % at 5 µM; CYP2C9 Supersomes, luciferin-H conversion, luminescence;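 active = blocking of liver enzyme CYP2C9 beyond about 50% at 5 µM, limit read from the data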
Target sequence (P11712 whole entry, looked up): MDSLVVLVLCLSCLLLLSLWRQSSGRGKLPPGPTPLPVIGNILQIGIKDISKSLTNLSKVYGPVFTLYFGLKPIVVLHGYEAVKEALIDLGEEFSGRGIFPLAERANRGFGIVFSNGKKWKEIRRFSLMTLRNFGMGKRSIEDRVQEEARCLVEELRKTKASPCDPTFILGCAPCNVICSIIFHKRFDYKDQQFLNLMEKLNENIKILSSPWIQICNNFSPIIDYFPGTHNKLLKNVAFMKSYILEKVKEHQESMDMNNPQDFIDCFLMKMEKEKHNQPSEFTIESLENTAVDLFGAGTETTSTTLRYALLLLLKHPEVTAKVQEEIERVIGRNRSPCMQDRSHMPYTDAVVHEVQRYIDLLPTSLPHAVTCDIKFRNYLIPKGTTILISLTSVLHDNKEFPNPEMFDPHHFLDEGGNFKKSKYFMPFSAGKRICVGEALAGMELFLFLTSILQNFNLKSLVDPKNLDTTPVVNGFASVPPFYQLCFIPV
CYP2C19 act = cytochrome P450 2C19 (human) activation | AID 1025 | activation factor at 5 µM | 96,000 tested, under 10 active | recombinant CYP2C19, luciferin-H EGE luminescence; stronger effect = higher value; 0 = fully inhibited enzyme, 1 = untreated enzyme;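 active = activation factor of at least 2 at 5 µM in the primary screen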
Cav3 T inh = blocks human Cav3.2 T-type calcium channel; B-score at 10 µM; Cav3.2-expressing cells, Fluo-4 calcium fluorescence FDSS; stronger effect = lower value; O95180; actives 4% (n = 100,000);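 active = single-dose well whose peak fluorescence ratio is a statistical outlier from its plate by either plate-standardised score or position-corrected B-score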
CYP2C9 act = activators of human CYP2C9; activation factor at 5 µM; recombinant CYP2C9, luciferin-H conversion, luminescence; stronger effect = higher value; factor 1 = untreated enzyme, 0 = blocked; P11712; actives 1.4% (n = 96,000);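 active = activation factor of 2 or more for CYP2C9 at a 5 µM dose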
CYP2C19 inhib = human CYP2C19 inhibition | AID 778 | inhibition, % at 5 µM | CYP2C19 Supersomes, luciferin-H EGE luminescence, 30 min | actives 21% (n = 96,000);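 active = CYP2C19 inhibition above a set limit at 5 µM in the primary screen, cut at about 50% in these data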
Each line names hits and unclear results; the compound was inactive in the other large screens. A selection: hits, their analogues and other compounds. The true share with any hit is near 27%.

CCOc1ccc(C2c3c(oc4ccccc4c3=O)C(=O)N2CCCN2CCOCC2)cc1 (stereo not given)	none
O=C(NCCc1ccccc1)C1CCCN(S(=O)(=O)c2cccs2)C1 (stereo not given)	CYP2C9 inh 86
COc1ccc(S(=O)(=O)N(CC(=O)NCC2CCCO2)c2ccc(F)cc2)cc1OC (stereo not given)	CYP2C19 inhib 53
CCOc1ncccc1C(=O)OCC(=O)Nc1ncc(C(F)(F)F)cc1Cl	CYP2C19 inhib 62
COc1ccc(N/C(C)=C2/C(=O)C(=O)N(CCO)C2c2ccc(Br)cc2)cc1 (stereo not given)	CYP2C9 inh 52, CYP2C19 inhib 60
Cc1cc(C(=O)CSc2nnc(-c3ccc(OC(F)F)cc3)o2)c(C)n1Cc1cccs1	none
O=C(CN1CCOCC1)Nc1ncc(Cc2cccc3ccccc23)s1	none
CCOC(=O)C1CCCN(CC(=O)/C=C2/N(C)c3ccccc3C2(C)C)C1 (stereo not given)	CYP2C19 inhib 63
O=C1SC(c2ccccc2)=C/C1=C\N1CCCCC1	CYP2C19 inhib 57
CCn1nnc(-c2ccccc2NC(=O)c2cc(OC)cc(OC)c2)n1	none
COC(=O)c1cc(-c2ccccc2)n(CC(=O)O)c1C	none (no result: Cav3 T inh)
C=CCNC(=O)c1onc(CSc2ccc(F)cc2)c1C(=O)O	none
COC(=O)[C@@H]1C[C@H]1[C@@H](NC(=O)c1cc(C)on1)c1ccccc1	none (no result: CYP2C9 inh, CYP2C19 act, CYP2C9 act, CYP2C19 inhib)
O=C1c2ccccc2S(=O)(=O)N1CC1CC(c2ccccc2)=NO1 (stereo not given)	CYP2C9 inh 81, CYP2C19 inhib 82
C#CCNc1cc(C)nc2ncnn12	none (no result: Cav3 T inh)
CCOc1ccc(C(=O)Nc2ccc3c(c2)OCCO3)cc1OC	CYP2C19 inhib 69
CCC(C)(C)NC(=O)Cc1ccccc1OC	none
CC1(C)Oc2nc3ccccc3n2/C1=C\C#N	none (no result: CYP2C9 inh, CYP2C19 act, CYP2C9 act, CYP2C19 inhib)
COC(c1ccccc1)c1c(-c2ccccc2)nn(C)c1Cl (stereo not given)	CYP2C9 inh 71, CYP2C19 inhib 94 (no result: Cav3 T inh)
Cc1ccc(/C(O)=C2\C(=O)C(=O)N(CC(C)O)C2c2ccc(N(C)C)cc2)cc1 (stereo not given)	none
CC1=CCC2(CO)COC(c3ccccc3O)C1C2 (stereo not given)	none
COc1cc(C2=NOC(C(=O)NCc3ccc(F)cc3)C2)cc(OC)c1OC (stereo not given)	CYP2C19 inhib 69 (no result: Cav3 T inh)
Cc1occc1C(=O)Nc1cccc(/C=C/C(=O)O)c1	none (no result: CYP2C9 inh, CYP2C19 act, CYP2C9 act, CYP2C19 inhib)
COC(=O)c1nc2n(n1)C(c1ccc(OC)c(OC)c1OC)C1=C(CCCC1=O)N2 (stereo not given)	none
O=C1c2[nH]nc(-c3ccccc3O)c2C(c2cccc(Cl)c2)N1CC1CCCO1 (stereo not given)	CYP2C9 inh 88, CYP2C19 inhib 70 (no result: Cav3 T inh)
CCCN1CCC(=O)N(CCSc2ccc(OC)cc2)CC1	none (no result: CYP2C9 inh, CYP2C19 act, CYP2C9 act, CYP2C19 inhib)
CN1C(=C2C(=O)OC(C)(C)OC2=O)Sc2ccccc21	none
Cc1onc(-c2ccccc2Cl)c1C(=O)N1CCc2ccccc2C1	CYP2C19 inhib 54
Cn1nnnc1SCC(=O)N1CCCc2ccccc21	none (no result: CYP2C9 inh, CYP2C19 act, CYP2C9 act, CYP2C19 inhib)
Clc1ccc(CSc2nnc([C@@H]3CCCN3)o2)cc1Cl	CYP2C19 inhib 99.6
CN(C1CCCCC1)S(=O)(=O)Cc1ccccc1	CYP2C19 inhib 53.9
COc1ccc(N(CC(=O)Nc2ccccc2C(=O)NCc2ccco2)S(C)(=O)=O)cc1	CYP2C9 inh 84
CCc1cccc(C)c1NC(=O)CSc1nc2ccc(N3C(=O)c4ccccc4C3=O)cc2s1	CYP2C9 inh 51 (no result: Cav3 T inh)
Cn1nnc(-c2ccc(OCc3ccccc3F)cc2)n1	CYP2C19 inhib 66.2
O=[N+]([O-])c1ccc(NCCNc2ccc(Cl)nn2)cc1	none
COc1cccc(-c2cc3c(-n4cccc4)ncnc3o2)c1	none
CC(=Nc1ccc(C)c(C)c1)C1=C(O)CCC1=O	CYP2C19 inhib 54
COc1ccc(N(C(=O)c2ccco2)S(=O)(=O)c2cccs2)cc1	CYP2C9 inh 50
COCCn1nnnc1C(c1ccc(OC)c(OC)c1)N1CCc2ccccc21 (stereo not given)	CYP2C9 inh 68.7, CYP2C19 inhib 74.2
O=S(=O)(c1ccccc1)N1CCN(c2nnnn2-c2ccccc2)CC1	CYP2C19 inhib 51
CCc1ccccc1NC(=S)NCc1ccc2c(c1)OCO2	CYP2C19 inhib 61
CCOC(=O)CNc1c(-c2ccc(OC)cc2)nc2ccc(Cl)cn12	none (no result: CYP2C9 inh, CYP2C19 act, CYP2C9 act, CYP2C19 inhib)
CCCCCC(=O)NC(=S)Nc1ccc(N2CCCCC2)c(Cl)c1	none
CC(C)(C)NC(=S)Nc1ccc(Nc2ccccc2)cc1	CYP2C9 inh 54
CCCNC(=O)C1CC(c2cccc(F)c2)=NO1 (stereo not given)	none (no result: CYP2C9 inh, CYP2C19 act, CYP2C9 act, CYP2C19 inhib)
O=C(C(Cc1ccccc1)n1cccc1)N1CCCCCC1 (stereo not given)	CYP2C19 inhib 69
Cc1ccc(Oc2cc(C)nc(-c3ccccc3O)n2)cc1	CYP2C9 inh 79, CYP2C19 inhib 76
COC(=O)CN(c1ccc(C)c(Cl)c1)S(C)(=O)=O	CYP2C19 inhib 54
COc1cccc(N2CCN(C(=S)NCc3ccco3)CC2)c1	CYP2C9 inh 68, CYP2C19 inhib 53
CCOC(=O)N1CCN(C(=O)c2ccc3c(=O)n(CCC4=CCCCC4)c(=O)[nH]c3c2)CC1	none
CCCCC1=CC2=CC(=O)C(C)(OC(=O)CC)C(=O)C2=CN1Cc1ccc2c(c1)OCO2 (stereo not given)	none (no result: CYP2C9 inh, CYP2C19 act, CYP2C9 act, CYP2C19 inhib)
O=C(CSc1nc2ccccc2c(=O)n1-c1ccccc1)N1CCCC1	CYP2C9 inh 51
Cc1ccc(-c2nnc(CSc3nnc(COc4ccccc4)n3-c3ccc(C)cc3)o2)cc1	CYP2C9 inh 71, Cav3 T inh -5.5
Cc1ccc(-n2nc(C)c3c2OC(N)=C(C#N)C3c2ccncc2)cc1 (stereo not given)	none
C=CCN1C(=O)CN=C1Nc1cc(C)ccc1C	none
O=C(N/C(=C/c1ccco1)C(=O)N1CCCCC1)c1cccs1	none
O=C(CCc1ccc(S(=O)(=O)NC2CCCCC2)cc1)N(Cc1ccccc1)Cc1ccccc1	CYP2C9 inh 88, Cav3 T inh -5.8, CYP2C19 inhib 70
O=C(CSc1nc2c(cnn2-c2ccc(F)cc2)c(=O)[nH]1)N1CCCc2ccccc21	none
Clc1ccc(-c2nc3cnccn3c2Nc2ccc3c(c2)OCO3)cc1	CYP2C9 inh 82, CYP2C19 inhib 87
CC(=O)c1cc(C#N)c(Oc2cccc(C(F)(F)F)c2)nc1C	none
O=C(O)c1cc(C(F)(F)F)nc2c(C(F)(F)F)cccc12	none (no result: CYP2C9 inh, CYP2C19 act, CYP2C9 act, CYP2C19 inhib)
Cc1sc(NC(=O)CSc2nc(N)n(CC(=O)c3ccccc3)n2)c(C#N)c1C	CYP2C9 inh 98, CYP2C19 inhib 93
CCOC(=O)c1c(NC(=O)CSc2nc3cccnc3n2C)sc(C(C)=O)c1C	CYP2C9 inh 69.2
CCCCN(CC)C(=O)Cn1c(=O)sc2ccccc21	none
